Whole data set: some 16,000 sequences, median “rpm ratio (pull-down/input)” near 0.94, cut for the highest 2% near 1.7. This is one part of a sample in which the highest values are shown more often than they occur.

In this assay the target is T1, MBP-FoxP1dN (Mus musculus, UniProt P58462 326-579).
T1 sequence: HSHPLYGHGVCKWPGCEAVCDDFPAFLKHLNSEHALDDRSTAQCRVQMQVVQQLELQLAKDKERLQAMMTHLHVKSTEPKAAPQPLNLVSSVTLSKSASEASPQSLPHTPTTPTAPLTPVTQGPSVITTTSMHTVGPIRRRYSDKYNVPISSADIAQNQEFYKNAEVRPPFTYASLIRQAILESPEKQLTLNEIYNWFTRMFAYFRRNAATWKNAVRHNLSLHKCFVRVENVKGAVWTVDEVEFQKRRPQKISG
Put plainly: PD-seq (MBP pull-down with sequencing); 20 mM Tris-HCl pH 7.5, 100 mM NaCl, 1.5 mM MgCl2, 0.4 uM protein, 0.1 uM dsDNA library, 30 min, room temperature, amylose pull-down; high values mean tight binding. To be noted: protein: recombinant; tags: His6-MBP; chain copies: 2; dsDNA, one strand shown. The essentials: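 Binding is the reads-per-million enrichment of pull-down relative to input, pooled across replicates. For this, 0.4 µM His6-MBP-tagged mouse FoxP3 or FoxP1 fragment lacking the N-terminus, made in E. coli, was incubated with 0.1 µM Klenow-filled double-stranded degenerate DNA library for 30 min at room temperature in Tris pH 7.5 buffer with NaCl and MgCl2. Complexes bound to amylose resin were washed three times before proteinase K released the DNA for PCR barcoding and Illumina sequencing.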
Turning to “GATGATTGTTCTCCCAGCTGATGAATTCTAATTGTCGAGTAAACAAATTTTCCTAATCTTTCTGTTCAAGCGCCATCTAC”, the binding signal is 1.29 RPM ratio (pull-down/input).
To “GATGATTGTTCTCCCAGCTGATGAATTTCTATTATCGAGTAAACAAATTTTCCTAATCTTTCTGTTCAAGCGCCATCTAC” belongs 1.48 RPM ratio (pull-down/input); to “GATGATTGTTCTCCCAGCTGATGAATTTGGGGTGTCGAGTAAACAAATTTTCCTAATCTTTCTGTTCAAGCGCCATCTAC”, 0.832 RPM ratio (pull-down/input); to “GATGATTGTTCTCCCAGCTGATGAATTAAATATGTCGAGTAAACAAATTTTCCTAATCTTTCTGTTCAAGCGCCATCTAC”, 1.07 RPM ratio (pull-down/input).
To “GATGATTGTTCTCCCAGCTGATGAATTTTAGCGCTCGAGTAAACAAATTTTCCTAATCTTTCTGTTCAAGCGCCATCTAC” belongs 0.826 RPM ratio (pull-down/input); to “GATGATTGTTCTCCCAGCTGATGAATTGGTGTCGTCGAGTAAACAAATTTTCCTAATCTTTCTGTTCAAGCGCCATCTAC”, 1.04 RPM ratio (pull-down/input).
In the case of “GATGATTGTTCTCCCAGCTGATGAATTTACTAAGTCGAGTAAACAAATTTTCCTAATCTTTCTGTTCAAGCGCCATCTAC”, the binding signal was 1.29 RPM ratio (pull-down/input).
The same measure for “GATGATTGTTCTCCCAGCTGATGAATTATGACCTTCGAGTAAACAAATTTTCCTAATCTTTCTGTTCAAGCGCCATCTAC”: 0.925 RPM ratio (pull-down/input); for “GATGATTGTTCTCCCAGCTGATGAATTTTTGTAATCGAGTAAACAAATTTTCCTAATCTTTCTGTTCAAGCGCCATCTAC”: 1.78 RPM ratio (pull-down/input).
To “GATGATTGTTCTCCCAGCTGATGAATTACCAGGTTCGAGTAAACAAATTTTCCTAATCTTTCTGTTCAAGCGCCATCTAC” belongs 0.873 RPM ratio (pull-down/input); to “GATGATTGTTCTCCCAGCTGATGAATTGTTGTGGTCGAGTAAACAAATTTTCCTAATCTTTCTGTTCAAGCGCCATCTAC”, 2.1 RPM ratio (pull-down/input).
The same measure for “GATGATTGTTCTCCCAGCTGATGAATTTCTTTCGTCGAGTAAACAAATTTTCCTAATCTTTCTGTTCAAGCGCCATCTAC”: 0.887 RPM ratio (pull-down/input); for “GATGATTGTTCTCCCAGCTGATGAATTTGTTCTTTCGAGTAAACAAATTTTCCTAATCTTTCTGTTCAAGCGCCATCTAC”: 1.3 RPM ratio (pull-down/input).
As to “GATGATTGTTCTCCCAGCTGATGAATTGACCGCGTCGAGTAAACAAATTTTCCTAATCTTTCTGTTCAAGCGCCATCTAC”, the binding signal was 0.965 RPM ratio (pull-down/input).
The same measure for “GATGATTGTTCTCCCAGCTGATGAATTTGTTATTTCGAGTAAACAAATTTTCCTAATCTTTCTGTTCAAGCGCCATCTAC”: 2.17 RPM ratio (pull-down/input).
The same measure for “GATGATTGTTCTCCCAGCTGATGAATTTGTTTGGTCGAGTAAACAAATTTTCCTAATCTTTCTGTTCAAGCGCCATCTAC”: 2.1 RPM ratio (pull-down/input).
The same measure for “GATGATTGTTCTCCCAGCTGATGAATTTGACTTGTCGAGTAAACAAATTTTCCTAATCTTTCTGTTCAAGCGCCATCTAC”: 0.82 RPM ratio (pull-down/input).
For the sequence “GATGATTGTTCTCCCAGCTGATGAATTTTGAATTTCGAGTAAACAAATTTTCCTAATCTTTCTGTTCAAGCGCCATCTAC”, the binding signal was 0.984 RPM ratio (pull-down/input).
Take “GATGATTGTTCTCCCAGCTGATGAATTATTGTAATCGAGTAAACAAATTTTCCTAATCTTTCTGTTCAAGCGCCATCTAC”: the binding signal is 1.91 RPM ratio (pull-down/input).
To “GATGATTGTTCTCCCAGCTGATGAATTGTAATTATCGAGTAAACAAATTTTCCTAATCTTTCTGTTCAAGCGCCATCTAC” belongs 1.54 RPM ratio (pull-down/input); to “GATGATTGTTCTCCCAGCTGATGAATTTGTTGTTTCGAGTAAACAAATTTTCCTAATCTTTCTGTTCAAGCGCCATCTAC”, 2.54 RPM ratio (pull-down/input); to “GATGATTGTTCTCCCAGCTGATGAATTGATTTGATCGAGTAAACAAATTTTCCTAATCTTTCTGTTCAAGCGCCATCTAC”, 1.07 RPM ratio (pull-down/input).
The same measure for “GATGATTGTTCTCCCAGCTGATGAATTTTATACATCGAGTAAACAAATTTTCCTAATCTTTCTGTTCAAGCGCCATCTAC”: 1.09 RPM ratio (pull-down/input).
The same measure for “GATGATTGTTCTCCCAGCTGATGAATTTTTTTGCTCGAGTAAACAAATTTTCCTAATCTTTCTGTTCAAGCGCCATCTAC”: 0.948 RPM ratio (pull-down/input); for “GATGATTGTTCTCCCAGCTGATGAATTAGACGTATCGAGTAAACAAATTTTCCTAATCTTTCTGTTCAAGCGCCATCTAC”: 1.02 RPM ratio (pull-down/input).
Consider “GATGATTGTTCTCCCAGCTGATGAATTAAAAATGTCGAGTAAACAAATTTTCCTAATCTTTCTGTTCAAGCGCCATCTAC”, for which the binding signal is 0.979 RPM ratio (pull-down/input).
To “GATGATTGTTCTCCCAGCTGATGAATTTCTAGTTTCGAGTAAACAAATTTTCCTAATCTTTCTGTTCAAGCGCCATCTAC” belongs 0.858 RPM ratio (pull-down/input); to “GATGATTGTTCTCCCAGCTGATGAATTTCGCAGGTCGAGTAAACAAATTTTCCTAATCTTTCTGTTCAAGCGCCATCTAC”, 0.789 RPM ratio (pull-down/input).
The same measure for “GATGATTGTTCTCCCAGCTGATGAATTTTTTTTCTCGAGTAAACAAATTTTCCTAATCTTTCTGTTCAAGCGCCATCTAC”: 0.756 RPM ratio (pull-down/input); for “GATGATTGTTCTCCCAGCTGATGAATTTCACTAGTCGAGTAAACAAATTTTCCTAATCTTTCTGTTCAAGCGCCATCTAC”: 0.76 RPM ratio (pull-down/input); for “GATGATTGTTCTCCCAGCTGATGAATTTTTATTGTCGAGTAAACAAATTTTCCTAATCTTTCTGTTCAAGCGCCATCTAC”: 2.51 RPM ratio (pull-down/input).
The same measure for “GATGATTGTTCTCCCAGCTGATGAATTGACAGGATCGAGTAAACAAATTTTCCTAATCTTTCTGTTCAAGCGCCATCTAC”: 1.1 RPM ratio (pull-down/input); for “GATGATTGTTCTCCCAGCTGATGAATTATTCTGATCGAGTAAACAAATTTTCCTAATCTTTCTGTTCAAGCGCCATCTAC”: 0.97 RPM ratio (pull-down/input).
As for “GATGATTGTTCTCCCAGCTGATGAATTTTTTATCTCGAGTAAACAAATTTTCCTAATCTTTCTGTTCAAGCGCCATCTAC”, the binding signal is 0.997 RPM ratio (pull-down/input).
The same measure for “GATGATTGTTCTCCCAGCTGATGAATTTATTACATCGAGTAAACAAATTTTCCTAATCTTTCTGTTCAAGCGCCATCTAC”: 1.21 RPM ratio (pull-down/input); for “GATGATTGTTCTCCCAGCTGATGAATTCTCTGTATCGAGTAAACAAATTTTCCTAATCTTTCTGTTCAAGCGCCATCTAC”: 0.938 RPM ratio (pull-down/input); for “GATGATTGTTCTCCCAGCTGATGAATTCATTGCATCGAGTAAACAAATTTTCCTAATCTTTCTGTTCAAGCGCCATCTAC”: 1.24 RPM ratio (pull-down/input).
With “GATGATTGTTCTCCCAGCTGATGAATTATCGTCGTCGAGTAAACAAATTTTCCTAATCTTTCTGTTCAAGCGCCATCTAC”, the binding signal is 0.884 RPM ratio (pull-down/input).
To “GATGATTGTTCTCCCAGCTGATGAATTGTGAAAGTCGAGTAAACAAATTTTCCTAATCTTTCTGTTCAAGCGCCATCTAC” belongs 1.01 RPM ratio (pull-down/input).
To “GATGATTGTTCTCCCAGCTGATGAATTTGTTGCTTCGAGTAAACAAATTTTCCTAATCTTTCTGTTCAAGCGCCATCTAC” belongs 1.54 RPM ratio (pull-down/input).
The same measure for “GATGATTGTTCTCCCAGCTGATGAATTTCTAATATCGAGTAAACAAATTTTCCTAATCTTTCTGTTCAAGCGCCATCTAC”: 1.09 RPM ratio (pull-down/input); for “GATGATTGTTCTCCCAGCTGATGAATTCGCACAATCGAGTAAACAAATTTTCCTAATCTTTCTGTTCAAGCGCCATCTAC”: 1.15 RPM ratio (pull-down/input); for “GATGATTGTTCTCCCAGCTGATGAATTGTGATCGTCGAGTAAACAAATTTTCCTAATCTTTCTGTTCAAGCGCCATCTAC”: 1.16 RPM ratio (pull-down/input).
With “GATGATTGTTCTCCCAGCTGATGAATTCTGGAGATCGAGTAAACAAATTTTCCTAATCTTTCTGTTCAAGCGCCATCTAC”, the binding signal is 0.812 RPM ratio (pull-down/input).
To “GATGATTGTTCTCCCAGCTGATGAATTTGTTGTATCGAGTAAACAAATTTTCCTAATCTTTCTGTTCAAGCGCCATCTAC” belongs 2.21 RPM ratio (pull-down/input).

The values are drawn from paper PMC12820563, “FoxP3 forms a head-to-head dimer in vivo and stabilizes its multimerization on adjacent microsatellites”.
